# Compounds with a hit are over-represented: about 2% of the library has one in this group of screens.
# TDP-43 yeast inh = qHTS of TDP-43 Inhibitors; Potency, µM (top dose mostly 46.1 µM), for inactives: at the top dose growth rescue (activation), hits mostly activators; 1.8% of 410,000 active; TDP-43 expressing yeast growth rescue, BacTiter-Glo, 24 h; further: % of control where 0% means no effect; nearly all actives have a fitted effect of over 50% in size
#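 Luminescence from BacTiter-Glo reports growth of TDP-43-expressing yeast after 24 hr at 30 deg C with compound. Cells were raffinose-pregrown to mid-log, then seeded in galactose medium at OD600=0.02.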
# Abeta rescue = qHTS for compounds that reverse cellular toxicity of Amyloid beta (A-beta) peptide in yeast: Primary Screen; yeast expressing A-beta42, growth rescue, OD600, 48 h; response scale: 0% DMSO, 100% iron-clioquinol control; Potency, µM (series often up to 46.1 µM), actives largely listed as activators; 0.063% of 410,000 active; further: nearly all actives have a fitted effect of over 55% in size
#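 Yeast growth medium received pinned compounds, then yeast cells expressing toxic A-beta were added; plates incubated at 30 C for 48 hr. Growth read as absorbance at 600 nm, normalized to DMSO and equimolar FeCl3 plus clioquinol controls.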
# MBNL1 CUG block = qHTS Assay for Inhibitors of MBNL1-poly(CUG) RNA binding; Potency, µM (top dose mostly 57.5 µM), for inactives: at the top dose activity change, negative = inhibition, usual class: inhibitors; TR-FRET MBNL1-His/biotin-(CUG)12 binding, 665/545 ratio; Muscleblind-like protein 1 (Homo sapiens), Q9NR56; 0.036% of 280,000 active; active means well fitted inhibition curve with a large enough effect in the signal ratio, with a control signal flat, not every such curve was filed as active; inconclusive means small, poorly fitted or top-dose-only effect, or effect the other way, or a change in a side signal; inactive means no such curve, though single readings can be large or run the other way; the % refers to the signal ratio; further: on the % scale 0 is the no-effect control and ±100 the full control effect
# Target sequence (Q9NR56 whole entry, looked up): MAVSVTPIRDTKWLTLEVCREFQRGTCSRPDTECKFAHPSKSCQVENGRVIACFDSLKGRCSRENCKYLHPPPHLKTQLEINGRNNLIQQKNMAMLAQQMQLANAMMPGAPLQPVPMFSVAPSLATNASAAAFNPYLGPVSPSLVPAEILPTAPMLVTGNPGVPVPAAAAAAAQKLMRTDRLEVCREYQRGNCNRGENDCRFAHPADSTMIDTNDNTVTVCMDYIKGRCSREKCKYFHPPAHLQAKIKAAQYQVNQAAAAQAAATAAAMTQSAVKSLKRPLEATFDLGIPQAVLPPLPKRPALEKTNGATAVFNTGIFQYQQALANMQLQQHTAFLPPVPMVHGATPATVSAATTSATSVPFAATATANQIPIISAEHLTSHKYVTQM
#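 MBNL1-His + Biotin-(CUG)12, cpd titration 92 nM–58 uM; Tb anti-His Ab 0.055 ng/ul, SA-XL665 5 nM (final); 60 min RT; ratiometric 665/545 nm, Ex 340 nm; normalized to buffer and full-complex controls.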
# aSyn rescue = qHTS of alpha-syn Inhibitors | Potency, µM (titrated, usually from 46.1 µM), for inactives: at the top dose growth rescue (activation), usual class: activators | 0.14% of 370,000 active | Yeast expressing alpha-synuclein, growth rescue, BacTiter-Glo, 24 h; further: % of control where 0% means no effect; nearly all actives have a fitted effect of over 65% in size
#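 Readout is rescue of growth in alpha-synuclein-expressing yeast, so inhibitors of toxicity appear as activators. Growth after 24 hr at 30 deg C in galactose medium is quantified by luminescence.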
# GRP78 ERSR act = qHTS for Inducers of the Endoplasmic Reticulum Stress Response (ERSR) in Human Glioma: qHTS | U87-MG GRP78 promoter luciferase reporter, 16 h | Potency, µM, inactives show at the top dose activation, hits mostly activators | 0.02% of 420,000 active | AID 602332, 2012; further: series mostly up to about 76 µM; % of control where 0% means no effect; nearly all actives have a fitted effect of over 35% in size
#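 ERSR induction read as luciferase luminescence (Bright-Glo, 10 min at room temperature) in stably transfected human U87-MG glioma cells exposed to compounds for 16 h, using GRP78 as sensor.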
# FUS suppressor = qHTS for Suppressors of FUS Proteinopathy: Primary screen using FUS-linked yeast assay; 0.24% of 390,000 active; S. cerevisiae FUS-expressing, growth rescue, OD600, 24 h; Potency, µM (doses to about 76.6 µM), most hits filed as activators; AID 1347120, 2019;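 further: plate controls were DMSO vehicle for no effect and reference control for full effect; nearly all actives have a fitted effect of over 55% in size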
#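 Read-out: OD at 600 nm after 24hr at 30C, reporting rescue of FUS-induced yeast toxicity. Cells at OD 0.005 in galactose (2%) minimal medium; compounds tested in a dilution series; CP55940 titration from 92uM final as control.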
# Numbers without * were called inactive; i = inactive; u = inconclusive; x = not tested or not shown. Unless noted, the call rests on the fitted dose curve; in most records, active means well fitted curve in the direction sought with a large enough effect; inconclusive means small, poorly fitted or top-dose-only effect, or another doubt; inactive means no such curve, though single readings can be large; an effect the other way counts as inactive or inconclusive. Potency means the concentration at half of the fitted maximal effect.
SMILES,TDP-43 yeast inh,Abeta rescue,MBNL1 CUG block,aSyn rescue,GRP78 ERSR act,FUS suppressor
Cc1nc(-c2ccccc2)sc1-c1ccnn1C,16%,i,u,0%,0%,i
Cc1cc(NCc2ccccc2)nc(-c2ccccc2O)n1,11µM*,i,-1%,-12%,6%,i
O=C1C2C3C=CC(C3)C2C(=O)N1CN(Cc1ccccc1)CN1C(=O)C2C3C=CC(C3)C2C1=O (configuration not stated),5.6µM*,i,-11%,6%,-3%,i
CC[N+](CC)(CC)CCOC(=O)C(C1CCCC1)C1CCCC1,x,x,x,x,-4%,x
O=C(Nc1nc2ncccn2c1-c1ccc(F)c(F)c1)C1CC1,x,x,x,x,x,i
N#Cc1sc(NCc2cccc(Cl)c2)nc1Cl,14µM*,i,-3%,19%,-1%,i
CC(C)C[C@@H]1COc2cc(Br)ccc2S(=O)(=O)N1Cc1cn(Cc2ccco2)nn1,x,x,x,x,x,i
COc1cccc(Oc2nc(-c3ccncc3)nc3ccccc23)c1,13µM*,i,6%,30%,-2%,i
O=C(c1cccc(I)c1)N1CCC(Oc2cccnc2)CC1,x,x,x,x,x,i
CCSc1nc(N)nc(-c2cccs2)c1C#N,22µM*,i,15%,-18%,u,i
CCn1c(C)nc2cc(NS(=O)(=O)c3ccccc3)cc(C(=O)N3C[C@@H](C)O[C@@H](C)C3)c21,x,x,x,x,0%,x
Cc1ccc(C(=O)O/N=C(\N)c2ccccn2)cc1,u,i,-3%,-49%,-12%,i
CC1C/C(=C/c2ccncc2)C(=O)/C(=C/c2ccncc2)C1 (configuration not stated),u,i,-23%,15%,-15%,i
C/C=C/c1ccccc1OCCCN1CCC(C(O)(c2ccccc2)c2ccccc2)CC1,x,x,x,x,x,i
CN1CCc2nc3sc(C(=O)Nc4cccc(C#N)c4)c(N)c3cc2C1,18µM*,i,x,x,x,u
O=C1c2ccccc2/C(=C\c2ccc3[nH]ccc3c2)N1c1ccccc1,u,i,x,-22%,11%,i
COc1cccc(NC(=O)CSc2ncc(S(=O)(=O)c3ccccc3)c(=O)[nH]2)c1,16%,i,-4%,0%,2%,i
CCOc1ccc(NS(=O)(=O)c2ccc3[nH]c4c(c3c2)CCCCC4)cc1,18µM*,i,x,x,9%,i
COC(=O)c1ccccc1NC(=O)/C=N/O,23%,i,-3%,6%,-3%,i
COc1ccc(-c2nc3n(c(=O)c2C#N)CCCS3)cc1,16µM*,u,u,5%,10%,i
CC(C)C(=O)Nc1nc(-c2ccccc2)ns1,13µM*,u,-1%,-15%,8%,i
Cc1cnc(SCc2ccccn2)nc1C1CCCN(C(=O)c2ccc3c(c2)OCO3)C1 (configuration not stated),x,x,x,x,1%,x
O=C1NN=C(c2ccc(Cl)cc2)CC1c1c[nH]c2ccccc12 (configuration not stated),-8%,i,-3%,-2%,-3%,i
Cc1nn(C)c(C(=O)N/N=C/c2cccc(Oc3ccccc3)c2)c1Br,4.5µM*,i,9%,8%,5%,i
COc1cccc(-c2cc(C(=O)NCc3ccccc3)[nH]n2)c1,u,i,x,x,1%,i
SMILES,TDP-43 yeast inh,Abeta rescue,MBNL1 CUG block,aSyn rescue,GRP78 ERSR act,FUS suppressor
COc1cc(O)c2c(c1)O[C@H](c1ccccc1)CC2=O,x,x,x,x,-3%,x
CC(C)[C@H]1COCCS(=O)(=O)N1Cc1cccc(Cl)c1,35µM*,i,-3%,9%,-5%,i
COc1cc(C(=O)N2CCc3c([nH]c4ccccc34)C2c2ccccc2)cc(OC)c1OC (configuration not stated),8%,i,x,x,-5%,u
CC(=O)Nc1nnc(-c2ccc3c(c2)CCCC3)o1,32µM*,i,8%,-10%,-5%,i
COC(=O)Oc1nsnc1N1CCOCC1,-12%,i,-9%,-40%,-2%,i
Cc1ccccc1N1CC(c2nc3ccccc3n2CCC2CCCCC2)CC1=O (configuration not stated),22µM*,i,x,x,-9%,u
Cc1ccc(S(=O)(=O)N(CC(=O)N2CCN(c3ccc(F)cc3)CC2)C2CCCCC2)cc1,20µM*,i,-2%,9%,-2%,u
CCOc1ccc(C(=O)Nc2ccccc2C#N)cc1[N+](=O)[O-],25%,i,u,-6%,-3%,i
Clc1cccc(NCc2nnc(SCc3ccccc3Cl)o2)c1,13µM*,i,2%,20µM*,-1%,x
COc1cc(C(=O)N2CCN(c3cccc(C)c3C)CC2)cc(OC)c1OC,22µM*,i,7%,-4%,-3%,i
c1ccc2c(N3CCCCCC3)nc(CN3CCCCC3c3nccs3)nc2c1 (configuration not stated),x,x,x,x,-5%,x
Cc1nc(CNS(=O)(=O)c2ccc3ccccc3c2)cs1,14µM*,i,9%,-4%,-5%,i
COc1cc(C(=O)NCCc2csc(-c3ccc(Cl)cc3)n2)cc(OC)c1OC,22µM*,i,x,x,-3%,i
O=C(c1ccc2ncsc2c1)N1CCN(c2ccccc2Cl)CC1,10µM*,i,-4%,-1%,5%,i
CCCOc1ccc(F)cc1-c1cc(C(=O)Nc2ccc(OC)cc2OC)[nH]n1,u,i,x,-3%,-3%,i
Clc1ccc(-c2csc3ncnc(Cl)c23)cc1,0%,i,6%,-7%,-6%,i
COc1cc(OC)c(OC)cc1/C=c1\[nH]c(=O)/c(=C/c2cc(OC)c(OC)cc2OC)[nH]c1=O,x,x,x,x,-2%,x
Cc1cccc(-c2nc(CSCC(=O)NCCc3ccc(Cl)cc3)c(C)o2)c1,25µM*,i,x,x,-1%,u
CCc1ccc(Nc2ncnc3sc4c(c23)CCCC4)cc1,20µM*,i,x,0%,-3%,i
CCCCn1c(=O)c(C(=O)OCC)c(O)c2ccccc21,16µM*,i,0%,7%,-10%,u
CCOc1ccc(CCN2C(=O)C(=O)N([C@@H](Cc3ccccc3)CN3CCC[C@H]3CN3C(=O)C(=O)NC[C@@H]3Cc3ccccc3)C[C@@H]2Cc2ccc(O)cc2)cc1,7%,i,x,0%,x,16µM*

# Compound activity deposited in PubChem BioAssay by National Center for Advancing Translational Sciences (NCATS).
